# Test results published in PubChem BioAssay AID1159580 (chemical genetic matrix, 2015).
# In all, about 5,500 compounds went through this assay and about 2,000 (36%) were called active. Roughly 18% stayed inconclusive and do not appear here. The list shows a part of the results. Values without a mark were called inactive. Rule as the data show it: active = normalized growth mostly below about 0.91 (no sharp cut-off); inconclusive = no clear call, values can overlap the other calls; inactive = mostly above about 0.92.
# Test: chemical genetic growth profiling, strain panel (AID 1159580);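 also: tested at 20 µM; growth read once vehicle control cultures reached saturation at 30 °C; 1 = growth at the plate median or of vehicle wells; lower values mean less growth of the strain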
# Details: S. cerevisiae deletion strains, growth OD
# [1] = locus YAL013W, strain DEP1, active compounds read low
# [2] = locus YAL040C, strain CLN3, active compounds read low
# [3] = locus YCL061C, strain MRC1 (second series), active compounds read low
# [4] = locus YDR363W, strain ESC2, active compounds read low
# [5] = locus YER002W, strain NOP16, active compounds read low
# [6] = locus YGR078C, strain PAC10, active compounds read low
# [7] = locus YMR307W, strain GAS1, active compounds read low
# [8] = locus YNL175C, strain NOP13, active compounds read low
# [9] = locus YNL197C, strain WHI3, active compounds read low
# [10] = locus YNL224C, strain SQS1, active compounds read low
# [11] = locus YOR083W, strain WHI5 (second series), active compounds read low
# [12] = locus YPL055C, strain LGE1, active compounds read low
# [13] = locus YPL241C, strain CIN2, active compounds read low
structure (smiles),measurement,setting,value
CCCCCCCCCCCCCCC[C@H](O)[C@H](N)CO,normalized growth,[1],0.976
same,normalized growth,[2],1.05
same,normalized growth,[3],0.987
same,normalized growth,[4],0.99
same,normalized growth,[5],1.03
same,normalized growth,[6],1.01
same,normalized growth,[7],1.01
same,normalized growth,"locus YNL128W, strain TEP1, active compounds read low",0.222 (active)
same,normalized growth,[8],0.643 (active)
same,normalized growth,[9],1.12 [resistant] (active)
same,normalized growth,[10],0.928
same,normalized growth,[11],0.811 (active)
same,normalized growth,[12],1.02
same,normalized growth,[13],0.998
C[C@@H](N)CO,normalized growth,"locus YAL021C, strain ccr4, active compounds read low",0.998
same,normalized growth,"locus YAL026C, strain drs2, active compounds read low",0.992
same,normalized growth,"locus YAL030W, strain snc1, active compounds read low",0.985
same,normalized growth,"locus YBL061C, strain skt5, active compounds read low",0.994
same,normalized growth,"locus YBR009C, strain hhf1, active compounds read low",1.01
same,normalized growth,"locus YBR023C, strain chs3, active compounds read low",0.987
same,normalized growth,"locus YBR171W, strain sec66, active compounds read low",0.967
same,normalized growth,"locus YBR231C, strain swc5, active compounds read low",0.991
same,normalized growth,"locus YBR279W, strain paf1, active compounds read low",0.987
same,normalized growth,"locus YCL011C, strain gbp2, active compounds read low",0.997
same,normalized growth,"locus YCL016C, strain dcc1, active compounds read low",0.991
same,normalized growth,"locus YCL069W, strain vba3, active compounds read low",0.988
same,normalized growth,"locus YCR088W, strain abp1, active compounds read low",0.993
same,normalized growth,"locus YDL005C, strain med2, active compounds read low",0.961
same,normalized growth,"locus YDL040C, strain nat1, active compounds read low",0.976
same,normalized growth,"locus YDR001C, strain nth1, active compounds read low",0.983
same,normalized growth,"locus YDR069C, strain doa4, active compounds read low",0.967
same,normalized growth,"locus YDR137W, strain rgp1, active compounds read low",0.979
same,normalized growth,"locus YDR159W, strain sac3, active compounds read low",0.972
same,normalized growth,"locus YDR195W, strain ref2",0.954
same,normalized growth,"locus YDR297W, strain sur2, active compounds read low",1
same,normalized growth,"locus YDR334W, strain swr1, active compounds read low",0.989
same,normalized growth,"locus YDR335W, strain msn5, active compounds read low",0.995
same,normalized growth,"locus YDR392W, strain spt3, active compounds read low",0.979
same,normalized growth,"locus YEL003W, strain gim4, active compounds read low",0.997
same,normalized growth,"locus YEL037C, strain rad23, active compounds read low",1
same,normalized growth,"locus YEL061C, strain CIN8 (second series), active compounds read low",1.01
same,normalized growth,"locus YER015W, strain faa2, active compounds read low",0.989
same,normalized growth,"locus YER016W, strain bim1, active compounds read low",0.996
same,normalized growth,"locus YER111C, strain swi4, active compounds read low",0.973
same,normalized growth,"locus YER155C, strain BEM2 (second series), active compounds read low",0.984
same,normalized growth,"locus YFR010W, strain ubp6, active compounds read low",1
same,normalized growth,"locus YGL167C, strain pmr1, active compounds read low",0.984
same,normalized growth,"locus YGL173C, strain kem1, active compounds read low",1
same,normalized growth,"locus YGL227W, strain vid30, active compounds read low",0.973
same,normalized growth,"locus YGL240W, strain doc1, active compounds read low",1.01
same,normalized growth,"locus YGL253W, strain hxk2, active compounds read low",0.989
same,normalized growth,"locus YHR013C, strain ard1, active compounds read low",1
same,normalized growth,"locus YHR027C, strain rpn1, active compounds read low",0.995
same,normalized growth,"locus YHR030C, strain SLT2, active compounds read low",0.984
same,normalized growth,"locus YHR079C, strain IRE1, active compounds read low",0.974
same,normalized growth,"locus YHR142W, strain chs7, active compounds read low",0.98
same,normalized growth,"locus YJL092W, strain hpr5, active compounds read low",0.996
same,normalized growth,"locus YJL095W, strain BCK1 (second series), active compounds read low",0.996
same,normalized growth,"locus YJL095W, strain BCK1, active compounds read low",0.975
same,normalized growth,"locus YJL115W, strain asf1, active compounds read low",1
same,normalized growth,"locus YJL129C, strain trk1, active compounds read low",0.989
same,normalized growth,"locus YJL154C, strain vps35, active compounds read low",0.996
same,normalized growth,"locus YJL164C, strain tpk1, active compounds read low",1.01
same,normalized growth,"locus YJL166W, strain qcr8, active compounds read low",1
same,normalized growth,"locus YJL187C, strain SWE1, active compounds read low",0.988
same,normalized growth,"locus YJR066W, strain TOR1, active compounds read low",0.914
same,normalized growth,"locus YKL160W, strain elf1, active compounds read low",0.968
same,normalized growth,"locus YKR026C, strain gcn3, active compounds read low",0.995
same,normalized growth,"locus YKR091W, strain srl3, active compounds read low",0.977
same,normalized growth,"locus YLL001W, strain dnm1, active compounds read low",0.986
same,normalized growth,"locus YLL026W, active compounds read low",0.994
same,normalized growth,"locus YLL041C, strain sdh2, active compounds read low",0.997
same,normalized growth,"locus YLR027C, strain aat2, active compounds read low",0.999
same,normalized growth,"locus YLR113W, strain HOG1, active compounds read low",1.02
same,normalized growth,"locus YLR221C, strain rsa3, active compounds read low",1.01
same,normalized growth,"locus YLR258W, strain gsy2, active compounds read low",0.995
same,normalized growth,"locus YLR262C, strain YPT6 (second series), active compounds read low",0.973
same,normalized growth,"locus YLR320W, strain mms22, active compounds read low",1.01
same,normalized growth,"locus YLR342W, strain FKS1, active compounds read low",0.987
same,normalized growth,"locus YLR357W, strain rsc2, active compounds read low",0.954
same,normalized growth,"locus YLR370C, strain arc18, active compounds read low",0.996
same,normalized growth,"locus YLR384C, strain iki3, active compounds read low",1.01
same,normalized growth,"locus YML120C, strain ndi1, active compounds read low",0.983
same,normalized growth,"locus YMR058W, strain fet3, active compounds read low",1.02
same,normalized growth,"locus YMR125W, strain sto1, active compounds read low",0.947
same,normalized growth,"locus YMR129W, active compounds read low",0.994
same,normalized growth,"locus YMR205C, strain PFK2, active compounds read low",1.01
same,normalized growth,"locus YMR231W, strain pep5, active compounds read low",0.984
same,normalized growth,"locus YNL071W, strain lat1, active compounds read low",1.01
same,normalized growth,"locus YNL183C, strain NPR1, active compounds read low",0.901
same,normalized growth,"locus YNL209W, strain ssb2, active compounds read low",0.974
same,normalized growth,"locus YNL248C, strain rpa49, active compounds read low",0.942
same,normalized growth,"locus YNL322C, strain KRE1 (second series), active compounds read low",0.973
same,normalized growth,"locus YNR049C, strain mso1, active compounds read low",0.981
same,normalized growth,"locus YOR001W, strain rrp6, active compounds read low",1.01
same,normalized growth,"locus YOR070C, strain gyp1, active compounds read low",0.986
same,normalized growth,"locus YOR080W, strain dia2, active compounds read low",0.969
same,normalized growth,"locus YOR083W, strain WHI5, active compounds read low",0.94
same,normalized growth,"locus YOR106W, strain vam3, active compounds read low",0.964
same,normalized growth,"locus YOR231W, strain MKK1, active compounds read low",0.974
same,normalized growth,"locus YOR265W, strain rbl2, active compounds read low",0.992
same,normalized growth,"locus YOR270C, strain vph1, active compounds read low",0.976
same,normalized growth,"locus YOR290C, strain snf2, active compounds read low",0.984
same,normalized growth,"locus YPL051W, strain arl3, active compounds read low",0.99
same,normalized growth,"locus YPL078C, strain atp4, active compounds read low",0.976
same,normalized growth,"locus YPL106C, strain sse1, active compounds read low",0.973
same,normalized growth,"locus YPL240C, strain hsp82, active compounds read low",0.995
same,normalized growth,"locus YPL256C, strain CLN2, active compounds read low",0.988
CCCCCCCCCCCCC/C=C/[C@@H](O)[C@@H](N)CO,normalized growth,[1],0.877 (active)
same,normalized growth,[2],0.984
same,normalized growth,[3],0.925 (active)
same,normalized growth,"locus YDR150W, strain NUM1, active compounds read low",0.848 (active)
same,normalized growth,[4],0.929
same,normalized growth,[5],1.02
same,normalized growth,[6],1.01
same,normalized growth,"locus YGR229C, strain SMI1, active compounds read low",0.172 (active)
same,normalized growth,"locus YJR075W, strain HOC1, active compounds read low",0.644 (active)
same,normalized growth,[7],1.02
same,normalized growth,"locus YNL153C, strain GIM3, active compounds read low",0.844
same,normalized growth,[8],1.19 [resistant] (active)
same,normalized growth,[9],1.1
same,normalized growth,[10],1.06
same,normalized growth,[11],1.11
same,normalized growth,[12],0.757 (active)
same,normalized growth,[13],0.926 (active)
